Test results reported in PubChem BioAssay (EPA / NIEHS).
Values joined by “and” are separate entries in the source; they are usually repeats but may differ in a detail not shown here. Equal entries are not always repeated. Results filed as inconclusive are left out. A structure can be active in one record and inactive in another. Active and inactive are the calls of the source. Rule for the calls: active = hit-call score of the fitted dose curve at least 0.9, where 1 is the maximum; inconclusive = response in the unintended direction; inactive = score below 0.9.

Assays:
[1] = Tanguay_ZF_120hpf_SWIM_legacy: (Legacy) Oregon State University Tanguay Lab 120 Hour Post-fertilization zebrafish Assay for Swim Bladder Malformation (AID 2283654);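 note: swim bladder malformation in each larva scored yes or no under brightfield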
How it was run: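 Dechorionated wild-type Tropical 5D zebrafish embryos, one per well from 6 hpf, were statically exposed at 28C until 120 hpf in 0.64% DMSO. Swim bladder malformation scored as present/absent by brightfield microscopy; not scored in dead larvae.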

[2] = Tanguay_ZF_120hpf_TRUN_legacy: (Legacy) Oregon State University Tanguay Lab 120 Hour Post-fertilization zebrafish Assay for Truncated Body (AID 2283655)
How it was run: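 Whole-embryo zebrafish screen: dechorionated 5D embryos, static exposure 6–120 hpf, 28C, sealed foil-covered plates, 0.64% DMSO. Binary truncation call; gain of signal versus DMSO baseline.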

[3] = Tanguay_ZF_120hpf_NC_legacy: (Legacy) Oregon State University Tanguay Lab 120 Hour Post-fertilization zebrafish Assay for Notochord and Tail Malformation (AID 2283656)
How it was run: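 Dechorionated Tropical 5D wild-type zebrafish embryos, one per well from 6 hpf, statically exposed to 120 hpf at 28C in 0.64% DMSO final. Notochord distortion scored present/absent by brightfield; dead embryos excluded.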

[4] = read-out: ABC Transporter (ABCB1), ABCB1 (gene 5243); assay: CLD_ABCB1_6hr: CellzDirect (CLD) Gene Expression Assay for ABC Transporter (ABCB1) at 6 hours (AID 2283659);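 note: hits raise ABCB1 transcript above the DMSO vehicle baseline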
How it was run: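 Primary human hepatocytes (two donor preparations) dosed daily for two days with chemicals at multiple concentrations, 0.2% DMSO vehicle; harvested 6 h post-dose. ABCB1 mRNA induction quantified by qNPA chemiluminescence; gain-of-signal fitted versus DMSO.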

[5] = read-out: Broad substrate specificity ATP-binding cassette transporter ABCG2 (Homo sapiens) (UniProt Q9UNQ0); assay: CLD_ABCG2_6hr: CellzDirect (CLD) Gene Expression Assay for ABC Transporter (ABCG2) at 6 hours (AID 2283660)
How it was run: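 Primary human hepatocytes dosed daily with chemicals at multiple concentrations (0.2% DMSO vehicle), harvested 6 h after dosing. ABCG2 mRNA induction read by quantitative nuclease protection assay (qNPA) chemiluminescence; gain of signal fitted against DMSO baseline.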

[6] = tested on: Thyroperoxidase (TPO), gene 54314; assay: CCTE_Simmons_AUR_rTPO: CCTE's Amplex UltraRed Assay for Thyroperoxidase (TPO) Inhibition, Simmons Lab (AID 2283662);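 for AC50: potency for loss of signal meaning inhibition of peroxidase activity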
How it was run: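 Rat thyroid microsomes (5 ug protein) with 25 uM Amplex UltraRed and 300 uM H2O2 in 200 mM phosphate buffer, 30 min at 37C in dark; fluorescence 544/590 nm. Eight concentrations, 5 nM–87.5 uM final, 0.5% DMSO, triplicate biological replicates.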

[7] = CCTE_Simmons_CellTiterGLO_HEK293T: Viability Assessment in CCTE's Assays for Thyroperoxidase (TPO) Inhibition, Simmons Lab (AID 2283665);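 for AC50: cells exposed to compound for 24 h before readout; actives reduce ATP signal below DMSO vehicle meaning cytotoxicity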
How it was run: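 HEK293T, 10 000 cells/well, DMEM + 1% FBS; 8-pt titration 5 nM–87.5 uM [final], 0.5% DMSO; 24 hr, 37C, 5% CO2; CellTiter-Glo luminescence; n=3 biological replicates.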

[8] = read-out: organic anion transporter (SLCO1B1), SLCO1B1 (gene 10599); assay: CLD_SLCO1B1_6hr: CellzDirect (CLD) Gene Expression Assay for organic anion transporter (SLCO1B1) at 6 hours (AID 2283668);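 note: active means mRNA induction above DMSO baseline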
How it was run: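 Primary human hepatocytes dosed daily with test chemicals (multiple concentrations) in 0.2% DMSO vehicle; harvested at 6 h. SLCO1B1 mRNA quantified by qNPA chemiluminescence, fitted as gain-of-signal versus DMSO; cytotoxicity from phase-contrast morphology flagged alongside.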

[9] = read-out: glucuronosyltransferase (UGT1A1), UGT1A1 (gene 54658); assay: CLD_UGT1A1_6hr: CellzDirect (CLD) Gene Expression Assay for glucuronosyltransferase (UGT1A1) at 6 hours (AID 2283672)
How it was run: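 Primary human hepatocytes from two donor preparations, dosed with fresh solutions in 0.2% DMSO, harvested at 6 h. UGT1A1 mRNA measured by qNPA chemiluminescence; induction fitted upward versus DMSO.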

[10] = read-out: xenobiotic metabolism (CYP1A1), CYP1A1 (gene 1543); assay: CLD_CYP1A1_24hr: CellzDirect (CLD) Gene Expression Assay for xenobiotic metabolism (CYP1A1) at 24 hours (AID 2283673);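 note: CYP1A1 mRNA level by quantitative nuclease protection with chemiluminescence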
How it was run: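 Primary human hepatocytes dosed daily with fresh solutions in 0.2% DMSO vehicle. mRNA measured at 24 h by quantitative nuclease protection assay with chemiluminescence; gain-of-signal fit versus DMSO, with morphology-based cytotoxicity flags.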

[11] = read-out: ABC Transporter (ABCB11), ABCB11 (gene 8647); assay: CLD_ABCB11_6hr: CellzDirect (CLD) Gene Expression Assay for ABC Transporter (ABCB11) at 6 hours (AID 2283675);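 note: hits raise ABCB11 mRNA level so AC50 marks induction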
How it was run: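 Human primary hepatocytes (two donor preparations) given fresh chemical daily at multiple concentrations, vehicle 0.2% DMSO. ABCB11 mRNA induction measured 6 h after dosing by qNPA chemiluminescence versus DMSO; cytotoxicity annotated from morphology.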

[12] = read-out: xenobiotic metabolism (CYP1A1), CYP1A1 (gene 1543); assay: CLD_CYP1A1_6hr: CellzDirect (CLD) Gene Expression Assay for xenobiotic metabolism (CYP1A1) at 6 hours (AID 2283661);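 for AC50: potency for transcript induction above DMSO vehicle baseline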
How it was run: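 Primary human hepatocytes from two donors, compound versus 0.2% DMSO vehicle. CYP1A1 mRNA measured 6 h after dosing by quantitative nuclease protection assay with chemiluminescent read-out; induction fitted relative to DMSO, cytotoxicity flagged by microscopy.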

[13] = read-out: xenobiotic metabolism (CYP1A2), CYP1A2 (gene 1544); assay: CLD_CYP1A2_6hr: CellzDirect (CLD) Gene Expression Assay for xenobiotic metabolism (CYP1A2) at 6 hours (AID 2283663);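 for AC50: potency is for induction meaning a rise in mRNA above DMSO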
How it was run: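 Primary human hepatocytes from two donor preparations, dosed daily with multiple concentrations in 0.2% DMSO and harvested at 6 h. CYP1A2 mRNA induction measured by chemiluminescent qNPA, gain of signal fitted against DMSO; cytotoxicity flagged morphologically.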

[14] = read-out: sulfotransferase (SULT2A), SULT2A1 (gene 6822); assay: CLD_SULT2A_6hr: CellzDirect (CLD) Gene Expression Assay for sulfotransferase (SULT2A) at 6 hours (AID 2283669);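 note: hits raise transcript level above the DMSO vehicle baseline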
How it was run: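 Primary human hepatocytes from two donor preparations were dosed daily with chemicals or 0.2% DMSO and harvested at 6 h. Transcript induction read by qNPA chemiluminescence, fitted for gain of signal relative to DMSO; morphology-based cytotoxicity annotated.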

[15] = CLD_ACTIN_6hr: CellzDirect (CLD) Gene Expression Assay for Baseline Control (Actin) at 6 hours (AID 2283676);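 note: active means increased actin mRNA relative to DMSO vehicle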
How it was run: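 Primary human hepatocytes dosed with fresh chemical solutions (vehicle 0.2% DMSO), harvested at 6 h. Actin mRNA quantified by quantitative nuclease protection assay with chemiluminescent read-out, as background control relative to DMSO.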

[16] = Tanguay_ZF_120hpf_TR_legacy: (Legacy) Oregon State University Tanguay Lab 120 Hour Post-fertilization zebrafish Assay for Touch Response (AID 2283667)
How it was run: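 Tropical 5D wild-type zebrafish embryos statically exposed to 120 hpf at 28°C, sealed and dark-covered, 0.64% DMSO final; touch response scored as present/absent by brightfield microscopy at 120 hpf. Trimethyltin chloride 5 uM positive control; dead embryos not scored.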

Measured: AC50

Sequence of Broad substrate specificity ATP-binding cassette transporter ABCG2 (Homo sapiens) (Q9UNQ0 whole entry, looked up): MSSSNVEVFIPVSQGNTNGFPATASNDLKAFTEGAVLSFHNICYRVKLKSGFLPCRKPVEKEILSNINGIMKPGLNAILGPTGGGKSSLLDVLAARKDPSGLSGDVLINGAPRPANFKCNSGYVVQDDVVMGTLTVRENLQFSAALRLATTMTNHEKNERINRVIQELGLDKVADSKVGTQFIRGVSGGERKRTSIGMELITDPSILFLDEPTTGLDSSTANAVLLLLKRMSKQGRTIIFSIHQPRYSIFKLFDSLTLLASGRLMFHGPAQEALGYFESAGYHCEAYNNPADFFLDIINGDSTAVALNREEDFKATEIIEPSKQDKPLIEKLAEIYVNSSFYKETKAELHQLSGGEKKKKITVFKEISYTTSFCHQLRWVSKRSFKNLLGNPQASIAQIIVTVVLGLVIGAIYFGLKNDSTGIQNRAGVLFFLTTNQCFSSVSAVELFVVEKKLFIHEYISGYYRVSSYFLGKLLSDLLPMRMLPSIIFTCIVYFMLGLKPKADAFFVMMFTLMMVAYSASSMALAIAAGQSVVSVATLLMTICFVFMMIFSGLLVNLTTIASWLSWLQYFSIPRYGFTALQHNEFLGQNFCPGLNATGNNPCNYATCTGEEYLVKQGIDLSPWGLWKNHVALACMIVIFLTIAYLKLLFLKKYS

Oc1ccccc1-c1ccccc1
active: [6] 35.2 µM | [7] 97.1 µM | [10] 35.9 µM
not listed: [12] | [13] | [14] | [15] | [16]
inactive: all other assays above

COP(=S)(OC)Oc1nc(Cl)c(Cl)cc1Cl
active: [12] 5.29 µM | [6] 4.62 µM | [13] 6.12 µM | [7] 85.6 µM | [10] 3.97 µM
not listed: [16]
inactive: all other assays above

CCCN(CCC)c1c([N+](=O)[O-])cc(S(N)(=O)=O)cc1[N+](=O)[O-]
active: [7] 27.1 µM [middle of 5 runs] | [10] 4.81 µM
not listed: [12] | [15]
inactive: all other assays above

CCOC(=O)CC(SP(=S)(OC)OC)C(=O)OCC (centres undefined)
active: [1] 28.8 µM | [2] 34.2 µM | [12] 3.97 µM | [6] 3.4 µM | [13] 3.97 µM
not listed: [15] | [16]
inactive: all other assays above

COC(=O)c1ccccc1C(=O)OC
not listed: [6] | [7] | [14] | [16]
inactive: all other assays above

CCCCOC(=O)c1ccccc1C(=O)OCCCC
inactive: [1] | [2] | [3] | [4] | [13] | [8] | [14] | [9] | [10] | [11] | [15]
active: [12] 3.36 µM and 5.18 µM | [13] 3.87 µM | [10] 4.22 µM

COc1cnc(OC)n2nc(NS(=O)(=O)c3c(OCC(F)F)cccc3C(F)(F)F)nc12
active: [12] 0.121 µM | [13] 0.255 µM
not listed: [5] | [6] | [7] | [11] | [16]
inactive: all other assays above

CCc1nn(C)c(C(=O)NCc2ccc(C(C)(C)C)cc2)c1Cl
active: [12] 6.51 µM | [13] 20 µM | [14] 2.8 µM | [10] 7.44 µM
not listed: [4] | [6] | [7] | [16]
inactive: all other assays above

C=CCC1=C(C)C(OC(=O)C2C(C=C(C)C)C2(C)C)CC1=O (centres undefined)
active: [6] 33.6 µM | [7] 54.1 µM
not listed: [11] | [13] | [16]
inactive: all other assays above

CCCCNC(=O)n1c(NC(=O)OC)nc2ccccc21
active: [12] 3.66 µM | [10] 20 µM
not listed: [14] | [16]
inactive: all other assays above

COC(=O)C(C)Oc1ccc(Oc2ccc(Cl)cc2Cl)cc1 (centres undefined)
inactive: [1] | [2] | [3] | [4] | [5] | [13] | [8] | [14] | [9] | [10] | [11] | [15]
active: [12] 3.97 µM and 4.59 µM | [13] 3.97 µM and 4.91 µM
